Test [1] addresses Retinoic acid receptor RXR-alpha (Homo sapiens) (UniProt P19793). Description: qHTS assay to identify small molecule agonists of the RXR signaling pathway (AID 1159527; calls by dose curve; note: nearly all actives have a fitted effect of over 35% in size; note: potency is the fitted concentration of half-maximal effect). The gist of the method:
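Cells plated at 2,000/well, rested 5 hr at 37 C, pin-dosed with DMSO compound solutions, incubated 16 hr, then loaded with B/G FRET substrate for 2 hr at RT before dual-emission fluorescence reading.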

The nature of test [2]: qHTS assay to identify small molecule agonists of the RXR signaling pathway - cell viability counter screen (AID 1159529). Note: nearly all actives have a fitted effect of over 50% in size. Note: potency is the fitted concentration of half-maximal effect. The gist of the method: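 Steps: seed RXR-alpha-UAS-bla HEK 293T cells in assay medium containing 2% charcoal-stripped FBS; incubate 5 hr; add compounds in DMSO; incubate 16 hr at 37 C; after the bla read, add CellTiter-Glo and read luminescence at 30 min.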

The nature of test [3]: qHTS assay to identify small molecule antagonists of the retinoic acid receptor (RAR) signaling pathway (AID 1159552; note: nearly all actives have a fitted effect of over 50% in size; note: potency is the fitted concentration of half-maximal effect). In short, it runs like this:
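Retinol at 1 uM final stimulated RARE-luciferase expression in C3RL4 cells exposed to test compounds for 6 hr at 37 C. Reduced luminescence, read 30 min after detection reagent, indicated pathway antagonism.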

The nature of test [4]: qHTS assay to identify small molecule agonists of the retinoic acid receptor (RAR) signaling pathway (AID 1159553). Note: potency is the fitted concentration of half-maximal effect. The gist of the method: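 Activation of retinol signaling was monitored via a RARE luciferase reporter in C3RL4 cells. After 6 hr compound treatment at 37 C, detection reagent was added for 30 min at room temperature before luminescence reading.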
In general terms: qHTS replaces the single test concentration by a dilution series.

Test [5] is described as follows: qHTS assay to identify small molecule antagonists of the retinoid acid receptor (RAR) signaling pathway - cell viability counter screen (AID 1159551). Note: nearly all actives have a fitted effect of over 35% in size. In short, it runs like this:
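Seed C3RL4 cells; next day add compound, then retinol to 1 uM final; incubate 6 h at 37 C; add CellTiter-Glo; read luminescence after 30 min at RT.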

A short description of test [6]: qHTS assay to identify small molecule antagonists of the estrogen related receptor (ERR) signaling pathway - cell viability counter screen (AID 1224818).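 Note: series mostly up to about 46 µM; viability measured after 17.5 h of compound exposure.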 In short, it runs like this:
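In the same ERR cell assay, compound-treated wells (17.5 h, 37 C) were multiplexed with a fluorogenic viability reagent, CellTiter-Fluor, read after 30 min to flag cytotoxic substances.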

The nature of test [7]: qHTS assay to identify small molecule antagonists of the estrogen related receptor signaling pathway with the pleiotropic PPARgamma coactivator (PGC) cell viability counter screen (AID 1224822; note: series mostly up to about 46 µM). The gist of the method: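 Compounds in DMSO, with positive and negative controls, were applied to PGC/ERR cells (2,000/well) and left 17.5 h at 37 C before CellTiter-Fluor detection.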

Each structure is given as a SMILES string. Where “and” joins values, the source holds several entries; their conditions need not be identical. Identical values can stand only once. Results filed as inconclusive are left out. More than one record can exist for a structure, and the calls need not agree. Calls of active or inactive are those of the source. Unless noted, calls come from the whole dose curve; as a rule, active = well fitted curve in the direction sought with a large enough effect in the repeat runs; inconclusive = weak or mixed curves; inactive = no such curve, though single readings can be large; an effect the other way counts as inactive or inconclusive.

The results in this text go back to PubChem BioAssay (Tox21).

Sequence of Retinoic acid receptor RXR-alpha (Homo sapiens) (P19793 whole entry, looked up): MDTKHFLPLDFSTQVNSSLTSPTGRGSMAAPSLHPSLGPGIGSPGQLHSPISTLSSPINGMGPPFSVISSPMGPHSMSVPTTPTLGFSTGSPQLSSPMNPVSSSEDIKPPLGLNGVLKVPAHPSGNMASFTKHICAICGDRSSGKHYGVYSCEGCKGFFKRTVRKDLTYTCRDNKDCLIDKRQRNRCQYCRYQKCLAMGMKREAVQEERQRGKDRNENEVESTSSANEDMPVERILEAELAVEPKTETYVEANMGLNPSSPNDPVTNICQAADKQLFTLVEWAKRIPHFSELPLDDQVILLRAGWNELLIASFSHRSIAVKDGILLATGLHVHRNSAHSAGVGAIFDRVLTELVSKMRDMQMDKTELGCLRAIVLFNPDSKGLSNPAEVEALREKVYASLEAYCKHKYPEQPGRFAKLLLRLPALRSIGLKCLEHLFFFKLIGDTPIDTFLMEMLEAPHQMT

With `C=CC(C)(O)CCCC(C)CCCC(C)CCCC(C)C` (stereo unspecified), the Potency in test [1] was 6.13 µM (active). Further, the Potency entry in test [2], in test [3] and in test [4] was “inactive” each time.
For the molecule `O=C1OCCN1/N=C/c1ccc([N+](=O)[O-])o1`, the Potency entry in test [1], in test [2], in test [5] and in test [4] was “inactive” in each case.
`COc1ccc([C@@H]2Sc3ccccc3NC(=O)[C@@H]2O)cc1`: the Potency entry in test [2] and in test [5] was “inactive” each time.
`C[C@]12CCC(=O)C=C1C=C[C@@H]1[C@@H]2CC[C@@]2(C)[C@H]1CC[C@@]21CCC(=O)O1`: the Potency result in test [1], in test [2], in test [5] and in test [4] was “inactive” in each case.
As to `COc1cc2c(N3CCN(C(=O)Nc4ccc(OC(C)C)cc4)CC3)ncnc2cc1OCCCN1CCCCC1`, the Potency result in test [1], in test [5] and in test [4] was “inactive” in each case.
As for `CC(=O)[C@H]1CC[C@H]2[C@@H]3C[C@H](C)C4=CC(=O)CC[C@]4(C)[C@H]3[C@@H](O)C[C@]12C`, the Potency result in test [1], in test [2], in test [5] and in test [4] was “inactive” each time.
`CC1(C)C2=CCCC(C)(C)[C@]23CC[C@H]1C3`: the Potency result in test [1], in test [5], in test [3] and in test [4] was “inactive” in each case.
In the case of `CCCCCCCC/C=C\CCCCCCCC(=O)OC(CO)CO`, the Potency result in test [1], in test [2], in test [5] and in test [4] was “inactive” in each case.
`O=C(O)c1cccnc1C(=O)O`: the Potency entry in test [1], in test [2], in test [5], in test [3] and in test [4] was “inactive” throughout. Besides, the outcome in test [6] and in test [7] was inactive.
For `Cc1oncc1C(=O)Nc1ccc(C(F)(F)F)cc1`, the Potency entry in test [1], in test [5] and in test [3] was “inactive” in each case. Moreover, the Potency was 43.6 µM (active) and inactive in test [2]; 3.06 µM (active) and 2.98 µM (active) in test [4]. Further, the outcome in test [6] and in test [7] was inactive.
For the molecule `Cc1cc(O)c(C(C)C)cc1Cl`, the Potency result in test [1], in test [5], in test [3] and in test [4] was “inactive” each time.
For the molecule `O=C(CCCCCCC(=O)Nc1ccccc1)NO`, the Potency result in test [1] and in test [5] was “inactive” in each case.
`CN1CCCN=C1/C=C/c1cccs1`: the Potency entry in test [1], in test [2], in test [5] and in test [4] was “inactive” in each case.
As for `CCc1cccc(N(C)C(N)=Nc2cccc3ccccc23)c1`, the Potency entry in test [1], in test [2], in test [5] and in test [4] was “inactive” in each case. Also, the molecule was called inactive in test [6] and in test [7].
As for `C[C@@H]1C[C@H]2[C@@H]3CCC4=CC(=O)C=C[C@]4(C)[C@@]3(F)[C@@H](O)C[C@]2(C)[C@H]1C(=O)CO`, the Potency result in test [1], in test [5], in test [3] and in test [4] was “inactive” throughout.
Turning to `CC1(C)O[C@@H]2C[C@H]3[C@@H]4CCC5=CC(=O)C=C[C@]5(C)[C@H]4[C@@H](O)C[C@]3(C)[C@]2(C(=O)CO)O1`, the Potency result in test [1], in test [2], in test [5] and in test [4] was “inactive” each time.
As for `CCCCC/C(=C\c1ccccc1)CO`, the Potency entry in test [1], in test [5], in test [3] and in test [4] was “inactive” throughout.
Regarding `Nc1nc(Cl)nc2c1ncn2[C@@H]1O[C@H](CO)[C@@H](O)[C@@H]1F`, the Potency result in test [1], in test [2], in test [5] and in test [4] was “inactive” each time.
In the case of `CC#N`, the Potency entry in test [1], in test [2], in test [5] and in test [4] was “inactive” throughout.
On to `CCC(C(=O)OCCOCCN(CC)CC)c1ccccc1` (stereo unspecified), for which the Potency result in test [1], in test [5], in test [3] and in test [4] was “inactive” throughout.
As for `CCOC(=O)N1CCC(n2c(=O)[nH]c3cc(Cl)ccc32)CC1`, the Potency entry in test [1], in test [5], in test [3] and in test [4] was “inactive” each time.
For `CC(C)C(OC(=O)c1ccccc1)C(C)(C)COC(=O)c1ccccc1` (stereo unspecified), the Potency result in test [1], in test [5] and in test [3] was “inactive” throughout.
As for `CN(C(=O)C(Cl)Cl)c1ccc(OC(=O)c2ccco2)cc1`, the Potency entry in test [2] and in test [5] was “inactive” in each case.
As for `COCc1c(C(C)C)nc(C(C)C)c(/C=C/[C@@H](O)C[C@@H](O)CC(=O)O)c1-c1ccc(F)cc1`, the Potency result in test [1], in test [5], in test [3] and in test [4] was “inactive” throughout.
As for `CNC(=S)NC`, the Potency in test [1] was 38.9 µM (active). For the same molecule, the Potency entry in test [5] and in test [3] was “inactive” throughout.
With `CCCCC(=O)O[C@]1(C(=O)CO)CC[C@H]2[C@@H]3CCC4=CC(=O)CC[C@]4(C)[C@H]3[C@@H](O)C[C@@]21C`, the Potency entry in test [1], in test [5], in test [3] and in test [4] was “inactive” throughout.
Take `CCc1c2c(nc3ccc(OC(=O)N4CCC(N5CCCCC5)CC4)cc13)-c1cc3c(c(=O)n1C2)COC(=O)[C@]3(O)CC`: the Potency entry in test [2] and in test [5] was “inactive” throughout.
In the case of `C1COCO1`, the Potency entry in test [2] and in test [5] was “inactive” throughout.
`O=C(CS)OCCOC(=O)CS`: the Potency entry in test [1], in test [5] and in test [4] was “inactive” in each case. The Potency in test [3] was 27.3 µM (active).
For `CC[C@@H]([C@H](C)O)n1ncn(-c2ccc(N3CCN(c4ccc(OC[C@@H]5CO[C@@](Cn6cncn6)(c6ccc(F)cc6F)C5)cc4)CC3)cc2)c1=O`, the Potency result in test [1] and in test [4] was “inactive” in each case. Further, the Potency in test [2] is 4.77 µM (active).
As to `CCC1(C)CC(=O)NC1=O` (stereo unspecified), the Potency result in test [1], in test [2] and in test [5] was “inactive” throughout. Besides, the outcome in test [6] and in test [7] was inactive.
As to `CCCCOC(=O)CCS`, the Potency entry in test [1], in test [2], in test [5] and in test [4] was “inactive” in each case.
For the molecule `COC(=O)[C@@H]1CC2=CC(=O)CC[C@]2(C)[C@@]23O[C@@H]2C[C@@]2(C)[C@@H](CC[C@@]24CCC(=O)O4)[C@H]13`, the Potency result in test [1], in test [5], in test [3] and in test [4] was “inactive” throughout.
For `CCCCN(CCCC)CCCOC(=O)c1ccc(N)cc1`, the Potency entry in test [1], in test [5], in test [3] and in test [4] was “inactive” each time.
As to `Cc1ccccc1N1C(=O)c2cc(S(N)(=O)=O)c(Cl)cc2NC1C` (stereo unspecified), the Potency result in test [1], in test [2] and in test [5] was “inactive” throughout. In addition, the outcome in test [6] and in test [7] was inactive.
As to `O=C1NCCN1`, the Potency entry in test [2] and in test [5] was “inactive” throughout.
Consider `Cc1ccc(Nc2nccc(N(C)c3ccc4c(C)n(C)nc4c3)n2)cc1S(N)(=O)=O`, for which the Potency result in test [2] and in test [5] was “inactive” each time.
In the case of `OCC1CC=CCC1` (stereo unspecified), the Potency entry in test [2], in test [5] and in test [3] was “inactive” throughout.
Take `C=C(C)C(=O)OCCOC(=O)CC(C)=O`: the Potency entry in test [2] and in test [5] was “inactive” in each case.
With `O=C(O)c1c(O)c(-c2ccccc2)nc2ccccc12`, the Potency result in test [2], in test [5] and in test [3] was “inactive” throughout.
As to `NC(=O)Nc1ccc(Cl)c(Cl)c1`, the Potency result in test [2], in test [5], in test [3] and in test [4] was “inactive” throughout.
For the molecule `CCOC(=O)c1ccccc1OC`, the Potency result in test [2], in test [5], in test [3] and in test [4] was “inactive” each time.
